Assay outcomes as filed in PubChem BioAssay.
CYP2C19 inh – human CYP2C19 inhibition | 96,000 compounds, 21% hits | CYP2C19 Supersomes, luciferin-H EGE luminescence, 30 min | inhibition, % at 5 µM | P33261 | AID 778;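 active = CYP2C19 inhibition above a set limit at 5 µM in the primary screen, cut at about 50% in these data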;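 also: plate controls were negative control wells for no effect and 2.5 mM tranylcypromine positive control for full effect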
Target sequence (P33261 whole entry, looked up): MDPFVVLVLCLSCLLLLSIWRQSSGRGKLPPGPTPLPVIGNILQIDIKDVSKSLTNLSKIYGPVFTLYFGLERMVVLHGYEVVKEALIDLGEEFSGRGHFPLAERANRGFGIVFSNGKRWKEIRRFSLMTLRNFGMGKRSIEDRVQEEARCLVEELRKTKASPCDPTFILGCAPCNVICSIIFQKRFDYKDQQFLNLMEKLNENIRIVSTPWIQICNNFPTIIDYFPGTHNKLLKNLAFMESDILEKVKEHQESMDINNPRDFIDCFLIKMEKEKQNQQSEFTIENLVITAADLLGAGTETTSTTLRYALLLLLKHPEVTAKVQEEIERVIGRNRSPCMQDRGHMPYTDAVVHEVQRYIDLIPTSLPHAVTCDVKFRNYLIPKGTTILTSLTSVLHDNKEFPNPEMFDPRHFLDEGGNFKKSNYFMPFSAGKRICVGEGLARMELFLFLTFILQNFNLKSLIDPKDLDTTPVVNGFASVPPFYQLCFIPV
CYP2C9 inhib – blocks human cytochrome P450 2C9; P11712; inhibition, % at 5 µM; CYP2C9 Supersomes, luciferin-H conversion, luminescence; 96,000 compounds, 20% hits; AID 777;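 active = blocking of liver enzyme CYP2C9 beyond about 50% at 5 µM, limit read from the data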
sEH inhibitor – blocks human soluble epoxide hydrolase activity. recombinant human sEH enzymatic activity assay. inhibition, % at 2 µM. 91,000 compounds, 0.34% hits; in the data active = inhibition above about 80%
CYP2C19 act – increases human CYP2C19 enzyme activity; recombinant CYP2C19, luciferin-H EGE luminescence; stronger effect = higher value; 0 = fully inhibited enzyme, 1 = untreated enzyme; activation factor at 5 µM; 96,000 tested, under 10 active; P33261;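 active = activation factor of at least 2 at 5 µM in the primary screen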;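 also: 0 = wells with 2.5 mM tranylcypromine and 1 = vehicle-only wells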
sEH act – soluble epoxide hydrolase (human) activation | purified human sEH enzymatic activity, activator screen | activation, % at 2 µM | 91,000 compounds, 0.04% hits | AID 717; in the data active = activation above about 37%
CYP2C9 activ – increases human cytochrome P450 2C9 activity | P11712 | recombinant CYP2C9, luciferin-H conversion, luminescence; stronger effect = higher value; factor 1 = untreated enzyme, 0 = blocked | activation factor at 5 µM | 96,000 compounds, 1.4% hits | AID 1024;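 active = activation factor of 2 or more for CYP2C9 at a 5 µM dose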;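 also: 0 = sulfaphenazole-blocked wells and 1 = vehicle-only wells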
Starred values were filed as active, the others as inactive. Shown are actives, neighbours in structure and some others; about 27% of the full set was active somewhere.

For CCc1c(C)nc2ncnn2c1Nc1ccc(C#N)c(Cl)c1 the results were CYP2C19 inh 38.4, CYP2C9 inhib 18.2, sEH inhibitor 7.4, CYP2C19 act 0.6, sEH act -5.9 and CYP2C9 activ 0.8.
Cc1ccc(NC(=O)CS(=O)CC(=O)Nc2ccc3c(c2)OCO3)cc1Cl (stereo unspecified) was read as CYP2C19 inh 11.0, CYP2C9 inhib 50.8*, sEH inhibitor -6.3, CYP2C19 act 0.9, sEH act 6.7 and CYP2C9 activ 0.5.
`O=C(CCCN1C(=O)c2ccccc2C1=O)N1CCc2ccccc2C1` gave CYP2C19 inh 50.5*, CYP2C9 inhib 12.7, sEH inhibitor -12.2, CYP2C19 act 0.5, sEH act 11.8 and CYP2C9 activ 0.9.
For NC(=O)Cn1c(=O)n(Cc2ccco2)c(=O)c2c3c(sc21)CCCCC3 the results were CYP2C19 inh 20.8, CYP2C9 inhib 18.2, sEH inhibitor 1.7, CYP2C19 act 0.8, sEH act 1.1 and CYP2C9 activ 0.8.
For O=[N+]([O-])c1ccc(Sc2nnnn2-c2ccccc2)c(Cl)c1 the results were CYP2C19 inh 98.3*, CYP2C9 inhib 68.5*, sEH inhibitor -3.4, CYP2C19 act 0, sEH act 4.8 and CYP2C9 activ 0.3.
For COc1ccc(N2CCN(S(=O)(=O)c3ccc(C(=O)NCc4ccco4)cc3)CC2)cc1 the results were sEH inhibitor 6.1 and sEH act -1.1.
For Cc1nc(CC(=O)Nc2nc(C(C)(C)C)cs2)cs1 the results were CYP2C19 inh 47.3, CYP2C9 inhib 17.0, sEH inhibitor -4.2, CYP2C19 act 0.5, sEH act 2.9 and CYP2C9 activ 0.8.
Screening O=C(OCc1ccc(Cl)c(Cl)c1)c1ccccn1 returned CYP2C19 inh 96.1*, CYP2C9 inhib 53.4*, sEH inhibitor -6.1, CYP2C19 act 0, sEH act 6.4 and CYP2C9 activ 0.5.
`COc1cccc(N2CCN(Cc3nc4ccccc4c(=O)[nH]3)CC2)c1` gave CYP2C19 inh 20.9, CYP2C9 inhib 33.8, sEH inhibitor 0.1, CYP2C19 act 0.8, sEH act -0.8 and CYP2C9 activ 0.7.
For CCOC(=O)N1CCC(NC(=O)C2CCN(S(=O)(=O)N3CCC(C)CC3)CC2)CC1 the results were CYP2C19 inh 4.0, CYP2C9 inhib 20.6, CYP2C19 act 1 and CYP2C9 activ 0.8.
`O=C(O)CCC(=O)NCc1ccc(F)cc1` gave CYP2C19 inh 7.8, CYP2C9 inhib 49.1, sEH inhibitor -2.7, CYP2C19 act 0.9, sEH act 3.2 and CYP2C9 activ 0.5.
`CCCNC(=O)C(NS(=O)(=O)c1ccc2c(c1)c(=O)n(C)c(=O)n2C)c1ccccc1` (stereo unspecified) gave CYP2C19 inh 16.7, CYP2C9 inhib 20.5, CYP2C19 act 0.8 and CYP2C9 activ 0.8.
`O=C(O)C1CCCCC1C(=O)Nc1ccccc1Nc1ccccc1` (stereo unspecified) gave CYP2C19 inh 55.7*, CYP2C9 inhib 85.7*, sEH inhibitor -6.9, CYP2C19 act 0.4, sEH act 7.3 and CYP2C9 activ 0.1.
`Cc1noc(/C=C/N(C)C)c1S(=O)(=O)N1CCCC(C(=O)N2CCc3ccccc32)C1` (stereo unspecified) gave sEH inhibitor -2.3 and sEH act 2.3.
CSc1nsc(SCC(=O)Nc2ccc(Br)cn2)n1 was read as CYP2C19 inh 73.3*, CYP2C9 inhib 25.8, sEH inhibitor 8.8, CYP2C19 act 0.3, sEH act -8.0 and CYP2C9 activ 0.7.
`Cc1cccc(N2CCN(C(=O)c3ccc(N4CCCC4=O)cc3)CC2C)c1` (stereo unspecified) gave CYP2C19 inh 55.5*, CYP2C9 inhib 29.4, CYP2C19 act 0.4 and CYP2C9 activ 0.7.
Screening CCCCCn1c(N2CCC(Cc3ccccc3)CC2)nc2c1c(=O)[nH]c(=O)n2C returned sEH inhibitor -4.8 and sEH act 3.9.
CCCNC(=S)Nc1ccc2nc(-c3ccccn3)c(-c3ccccn3)nc2c1 was read as CYP2C19 inh 22.3, CYP2C9 inhib 31.8, sEH inhibitor 5.7, CYP2C19 act 0.8, sEH act -5.1 and CYP2C9 activ 0.7.
C=CCOc1nc(N(C)C)nc(N(C)C)n1 was read as CYP2C19 inh -6.3, CYP2C9 inhib -39.6, sEH inhibitor 7.2, CYP2C19 act 1.1, sEH act -2.2 and CYP2C9 activ 1.4.
For O=C(CN(C(=O)Cn1nnc(-c2ccccc2F)n1)c1cccc2c1CCCC2)NCc1ccccc1 the results were CYP2C19 inh 22.6, CYP2C9 inhib 96.0*, sEH inhibitor 66.3, CYP2C19 act 0.8, sEH act -67.3 and CYP2C9 activ 0.
`CCSc1nc2c(c(=O)n1-c1ccc(F)cc1)SCC2` gave sEH inhibitor 7.6 and sEH act -4.3.
CCC(=O)N1CCCc2cc(S(=O)(=O)N3CCN(C4CCCCC4)CC3)ccc21 was read as CYP2C19 inh 33.0, CYP2C9 inhib -5.7, CYP2C19 act 0.7 and CYP2C9 activ 1.1.
Screening CCCCC(=O)NN(C)c1nc(-c2ccccc2)nnc1C(F)(F)F returned CYP2C19 inh 77.5*, CYP2C9 inhib 47.1, sEH inhibitor -3.5, CYP2C19 act 0.2, sEH act 1.5 and CYP2C9 activ 0.5.
CCOc1ccc(C2CC(c3cccc(OC)c3)Nc3ncnn32)cc1 (stereo unspecified) was read as CYP2C19 inh 78.6*, CYP2C9 inhib 95.3*, sEH inhibitor -5.9, CYP2C19 act 0.2, sEH act 10.5 and CYP2C9 activ 0.
For CC(=O)COc1ccc2c3c(c(=O)oc2c1)CCCC3 the results were CYP2C19 inh 64.3*, CYP2C9 inhib 42.0, sEH inhibitor 14.9, CYP2C19 act 0.4, sEH act -14.4 and CYP2C9 activ 0.6.
Cc1ccccc1CSc1nccn1-c1ccccc1 was read as CYP2C19 inh 81.6*, CYP2C9 inhib 57.4*, sEH inhibitor 11.0, CYP2C19 act 0.2, sEH act -5.7 and CYP2C9 activ 0.4.
CCOc1ccccc1NC(=O)C1=C(C)NC(=O)NC1c1cccc(OC)c1OC (stereo unspecified) was read as CYP2C19 inh 20.1, CYP2C9 inhib 11.5, sEH inhibitor -15.8, CYP2C19 act 0.8, sEH act 15.8 and CYP2C9 activ 0.9.
For CSC1=Nc2sc3c(c2C2=NCCN12)CCCC3 the results were CYP2C19 inh 15.6, CYP2C9 inhib 3.8, CYP2C19 act 0.8 and CYP2C9 activ 1.
Screening N#C/C(C(=O)c1ccccc1)=C1/CCCCCN1 returned CYP2C19 inh 39.1, CYP2C9 inhib -3.6, sEH inhibitor 3.8, CYP2C19 act 0.6, sEH act -5.3 and CYP2C9 activ 1.
Screening CCOc1ccc(C(C)=O)cc1CSc1nnc(-c2ccoc2C)n1N returned CYP2C19 inh 85.8*, CYP2C9 inhib 73.7*, sEH inhibitor -15.6, CYP2C19 act 0.1, sEH act 16.3 and CYP2C9 activ 0.3.
